Most compounds without a hit are left out; they make up all but 6.5% or so of the library.
Lassa entry inh: qHTS for Inhibitors of binding or entry into cells for Lassa Virus; 300,000 compounds, 1.2% hits; Lassa virus pseudotype entry inhibition, cell reporter; Potency, µM (doses to about 37.9 µM), most hits filed as inhibitors; calls by dose curve; tested in HEK293 cells; also: nearly all actives have a fitted effect of over 50% in size
HCMV inh: qHTS Assay for inhibitors of the human cytomegalovirus (HCMV). HFF cells, HCMV-luciferase reporter, 72 h; hits give low values. activity change, negative = inhibition, % at 57.5 µM. 410,000 compounds, 4.5% hits. AID 1259415, 2018; in the data active = activity change below about -60%; inconclusive = no clear call, values can overlap the other calls; inactive = above about -39%
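Two-dose cell screen: HFF monolayers treated with compounds and infected with luciferase-expressing HCMV at 1 PFU/cell, 72 h at 37C, then lysed for luciferase measurement.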
Vaccinia mCherry: qHTS for Stage-Specific Inhibitors of Vaccinia Orthopoxvirus: mCherry Reporter Primary qHTS; Vaccinia virus mCherry reporter infection, fluorescence; Potency, µM (top dose mostly 36.5 µM), most hits filed as inhibitors; 310,000 compounds, 0.63% hits; AID 720579, 2013; calls by dose curve; tested in A549 cells; also: nearly all actives have a fitted effect of over 35% in size
FMDV inh: High Throughput Screening for Foot and Mouth Disease Virus Antivirals; FMDV antiviral cell-based qHTS; Potency, µM (series often up to 57.9 µM), actives largely listed as inhibitors; 410,000 compounds, 1.2% hits; AID 1159524, 2015; calls by dose curve; tested in HEK293T cells; also: read-out not given here; nearly all actives have a fitted effect of over 45% in size
MARV entry inh: qHTS for inhibitors of binding or entry into cells for Marburg Virus; AID 540276, 2011; Marburg virus pseudotyped entry inhibition, cell reporter; Potency, µM (doses to about 37.8 µM), hits mostly inhibitors; 300,000 compounds, 1.8% hits; calls by dose curve; tested in HEK293 cells
Vaccinia Venus: qHTS for Stage-Specific Inhibitors of Vaccinia Orthopoxvirus: Venus Reporter Primary qHTS; 330,000 compounds, 0.46% hits; Potency, µM (titrated, usually from 36.5 µM), hits mostly inhibitors; AID 720580, 2013; Vaccinia virus Venus reporter expression, fluorescence; calls by dose curve; tested in A549 cells; also: nearly all actives have a fitted effect of over 30% in size
Large screens that a line does not name were inactive; ! = not confirmed by another sample.

Cc1cccc(CS(=O)(=O)c2ncc(Cl)c(C(=O)Nc3c(C)cccc3C)n2)c1	HCMV inh inconclusive (no result: Lassa entry inh, Vaccinia mCherry, MARV entry inh, Vaccinia Venus)
O=C(C1COc2ccccc2O1)N1CCN(c2nc3ccc(F)cc3s2)CC1 (configuration not stated)	HCMV inh inconclusive (no result: MARV entry inh)
Cc1ccc(C(=O)OCC(=O)NCCN2C(=O)CSC2=O)cc1[N+](=O)[O-]	none (no result: Lassa entry inh, Vaccinia mCherry, MARV entry inh, Vaccinia Venus)
COCCCNC(=O)C1CCN(c2ncnc3c2nc2n3CCCCC2)CC1	none (no result: MARV entry inh)
Nc1ccccc1C(=O)NCCCN1CCOCC1	HCMV inh -104.5
CO[C@H]1C=C2CCN(C)[C@H]2C2c3cc4c(cc3C(=O)O[C@@H]21)OCO4 (some centres not stated)	HCMV inh -63 (no result: Lassa entry inh, MARV entry inh)
COC(=O)C(CCSC)NC(=O)C1CCN(c2ncnc3c2nc2n3CCCCC2)CC1 (configuration not stated)	HCMV inh -100.4 (no result: MARV entry inh)
COC(=O)c1ccccc1NC(=O)CCCn1c(C)c2cnn(-c3ccccc3)c(=O)c2c1C	none
O=C(c1ccc2c(c1)N(Cc1ccccc1F)C(=O)c1ccccc1S2(=O)=O)N1CCN(c2ccccn2)CC1	none
COc1cccc(/C=N/Nc2nc3ccccc3n3cnnc23)c1	MARV entry inh inconclusive
COc1ccc(CC2(C)OC(c3ccc(C)c([N+](=O)[O-])c3)=NN2C(C)=O)cc1 (configuration not stated)	Lassa entry inh 0.79µM, FMDV inh inconclusive, MARV entry inh inconclusive
Cc1cccc(C)c1NC(=O)c1nc(S(=O)(=O)Cc2ccccc2)ncc1Cl	Lassa entry inh inconclusive, HCMV inh -100.1, FMDV inh 28.2µM, MARV entry inh 11.2µM
COc1ccc(-c2cc(C(C)=O)c(C)n2CCC(=O)Nc2cccc(C)c2C)cc1	none (no result: MARV entry inh)
COc1cccc(CN2CCCC(C(=O)c3ccc4c(c3)OCO4)C2)c1OC (configuration not stated)	MARV entry inh 11µM
O=C(Nc1sc2c(c1C(=O)O)CCCC2)c1ccc(F)cc1	Lassa entry inh inconclusive, MARV entry inh 2.51µM
O=C(N/N=C/c1cccc(O)c1)c1cc(-c2ccccc2)nc2ccccc12	none (no result: Lassa entry inh, Vaccinia mCherry, MARV entry inh, Vaccinia Venus)
CCN(CC)S(=O)(=O)c1ccc(C)c(C)c1	none (no result: Vaccinia mCherry, Vaccinia Venus)
O=C(Cc1ccc(Cl)cc1)NC1CCCCCC1	Lassa entry inh inconclusive
O=C(CC1SC(=Nc2ccccc2)N(CCCO)C1=O)Nc1ccc(Cl)cc1 (configuration not stated)	Lassa entry inh inconclusive, FMDV inh 14.1µM, MARV entry inh inconclusive, Vaccinia Venus inconclusive (no result: HCMV inh, Vaccinia mCherry)
O=C(c1ccc2c(c1)N(Cc1ccccc1)C(=O)c1ccccc1S2(=O)=O)N1CCN(c2ccccn2)CC1	Lassa entry inh inconclusive, MARV entry inh 3.5µM
Cc1ccc(C)c(CN2C(=O)c3ccccc3S(=O)(=O)c3ccc(C(=O)N4CCN(c5ccccc5)CC4)cc32)c1	HCMV inh inconclusive
COC(=O)C1=C(c2ccc(OCc3ccccc3)cc2)C[C@@H]2CC[C@H]1N2C(=O)NCc1cccc(OC)c1	HCMV inh -67.1, Vaccinia mCherry inconclusive, Vaccinia Venus inconclusive (no result: Lassa entry inh, MARV entry inh)
Cc1ccc(-c2cc(C(=O)NCCCN3CCOCC3)no2)cc1	HCMV inh -67.2, Vaccinia mCherry inconclusive, FMDV inh inconclusive
Cn1c(O)c(N=NC(=O)c2ccccc2O)c2ccccc21	Lassa entry inh inconclusive, MARV entry inh inconclusive
CCOC(=O)c1cnn(-c2ccc(C(=O)Nc3ccc(C(C)=O)cc3)cc2)c1N	Lassa entry inh inconclusive (no result: MARV entry inh)
O=C(Nc1ccccc1F)c1nc(S(=O)(=O)Cc2ccccc2F)ncc1Cl	Lassa entry inh inconclusive, HCMV inh -108.9, FMDV inh inconclusive, MARV entry inh inconclusive, Vaccinia Venus inconclusive
Clc1ccc2c(N3CCNCC3)ccnc2c1	HCMV inh -109
COc1ccccc1NC(=O)Cn1c(O)c(N=NC(=O)c2ccccc2O)c2ccccc21	HCMV inh -107, FMDV inh inconclusive (no result: Lassa entry inh, Vaccinia mCherry, MARV entry inh, Vaccinia Venus)
Oc1ccc(N2CCN(c3ccnc4cc(Cl)ccc34)CC2)cc1	HCMV inh -66, Vaccinia mCherry inconclusive, MARV entry inh inconclusive
Cc1ccc(-c2ccnc(-n3ncc(C(=O)NCCN4CCOCC4)c3C3CC3)n2)o1	none (no result: Lassa entry inh, HCMV inh, MARV entry inh)
COc1cc2c(cc1OC)C(C1c3cc4c(cc3CCN1C)OCO4)OC2=O (configuration not stated)	none (no result: Lassa entry inh, Vaccinia mCherry, MARV entry inh, Vaccinia Venus)
CCN(CC)S(=O)(=O)c1ccc2c(c1)C(=NO)c1cc(S(=O)(=O)N(CC)CC)ccc1-2	Lassa entry inh inconclusive, Vaccinia mCherry 11.2µM, FMDV inh 20µM, MARV entry inh inconclusive, Vaccinia Venus 12.6µM
Cc1ccc2c(c1)C(N1CCN(C)CC1)=Nc1cccnc1N2	MARV entry inh 11.2µM! (no result: HCMV inh, Vaccinia mCherry, FMDV inh, Vaccinia Venus)
O=S(=O)(Nc1ccc2c(c1)CCC2)c1cccs1	none (no result: Vaccinia mCherry, Vaccinia Venus)
Cc1ccc(/C=C/C(=O)Nc2ccc(S(N)(=O)=O)cc2)o1	none
N#C/C(=C\c1ccc([N+](=O)[O-])o1)C(=O)Nc1ccc(F)cc1	HCMV inh -78, FMDV inh inconclusive, MARV entry inh inconclusive
Cc1cc(Br)ccc1NC(=O)c1sc2nc3n(c(=O)c2c1C)CCCC3	none (no result: MARV entry inh)
COc1ccc(-c2c(C)sc(NC(=O)c3ccnn3C)c2C#N)cc1	HCMV inh -88.6, Vaccinia mCherry inconclusive, FMDV inh inconclusive, MARV entry inh inconclusive
S=C(c1c[nH]c2ccc(Br)cc12)N1CCOCC1	HCMV inh -72 (no result: Lassa entry inh, Vaccinia mCherry, MARV entry inh, Vaccinia Venus)
C[C@@H](C(=O)OC1C[C@H]2CC[C@@H](C1)N2C)c1ccc(Br)cc1 (some centres not stated)	none (no result: Lassa entry inh, HCMV inh, Vaccinia mCherry, MARV entry inh, Vaccinia Venus)
CSC1=NC(C)(C)C=C(/C=C/c2ccc(Cl)cc2Cl)N1	HCMV inh -86.8, FMDV inh inconclusive, MARV entry inh inconclusive
O=C(Nc1ccc(F)cc1)c1nc(S(=O)(=O)Cc2ccccc2)ncc1Cl	HCMV inh -111.8, FMDV inh inconclusive (no result: Lassa entry inh, Vaccinia mCherry, MARV entry inh, Vaccinia Venus)
O=C(COc1ccc(S(=O)(=O)NC2CCCCC2)cc1)Nc1ccc(C(F)(F)F)cc1	none
CCC(=O)N1CCc2cc(S(=O)(=O)CCC(=O)NCc3ccccc3Cl)ccc21	MARV entry inh inconclusive
CCOc1ccccc1NC(=O)c1cc2c(=O)[nH]c3ccccc3c2s1	none
CC1CCN(c2ccc(C(=O)OCC(=O)NCCN3C(=O)CSC3=O)cc2[N+](=O)[O-])CC1	HCMV inh -78, FMDV inh inconclusive, MARV entry inh inconclusive
COC(=O)[C@](NC(C)=O)(Nc1nc2ccc(S(C)(=O)=O)cc2s1)C(F)(F)F	none (no result: Lassa entry inh, HCMV inh, Vaccinia mCherry, FMDV inh, Vaccinia Venus)
CCCCCn1c(NC(=O)c2ccco2)c(C(=O)OCC)c2nc3ccccc3nc21	Lassa entry inh inconclusive, FMDV inh inconclusive, MARV entry inh 4.5µM (no result: HCMV inh)
